The results in this text go back to PubChem BioAssay (NCI).

SMILES strings stand for the structures. About 83,000 compounds went through this panel and 20% of them were active in at least one assay; those are over-represented in the sample as a whole.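 48-hour exposure, single concentration, 96-well plates; percent growth endpoint where 0 means no net growth. Active: below 10.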 Unmarked numbers belong to inactive results. The source made the active and inactive calls.

Test systems include RPMI-8226 leukemia; OVCAR-8 ovarian; OVCAR-5 ovarian; OVCAR-4 ovarian; SK-OV-3 ovarian; IGROV1 ovarian; OVCAR-3 ovarian; HS 578T breast; NCI/ADR-RES ovarian; BT-549 breast; MDA-MB-435 melanoma; SW-620 colon; MCF7 breast; HCT-116 colon; HCC-2998 colon; KM12 colon; T-47D breast.
Holding throughout (test): NCI-60 one-dose screen, 48 h (100 = growth as untreated, 0 = no growth, -100 = all killed)
Common to all, as to conditions: 10 µM unless noted

`C[C@@H](C[C@H](CCOCc1cccnc1)c1ccccc1)c1cc2ccccc2o1`: the growth in the assay on RPMI-8226 leukemia was 75%; with OVCAR-8 ovarian it was 88.6%; in the assay with OVCAR-5 ovarian it was 87.8%; in the assay on OVCAR-4 ovarian, 81.6%; in the assay on SK-OV-3 ovarian, 84.7%; in the assay on IGROV1 ovarian, 83.8%. Further, the growth in the assay on OVCAR-3 ovarian was 94%; in the assay with HS 578T breast, 85.1%; in the assay with NCI/ADR-RES ovarian it was 97.9%; with BT-549 breast, 102%; in the assay with MDA-MB-435 melanoma it was 103%; in the assay on SW-620 colon, 91.6%. Besides, the growth was 106% in the assay on MCF7 breast, 75.6% in the assay with HCT-116 colon, 101% with HCC-2998 colon and 88% in the assay on KM12 colon.

Turning to `COc1cc(/C=C/C(=O)c2ccc(Nc3nc(Nc4ccccc4)nc(Nc4ccc(Cl)cc4)n3)cc2)cc(OC)c1OC`, the growth with RPMI-8226 leukemia is -4.87% (active); in the assay with OVCAR-8 ovarian, 41.1%; with OVCAR-5 ovarian, 55.1%; in the assay on OVCAR-4 ovarian, 61%; with SK-OV-3 ovarian, 79.5%; in the assay on IGROV1 ovarian, 54.8%. The growth in the assay on OVCAR-3 ovarian was 48%; with NCI/ADR-RES ovarian, 21.8%; with T-47D breast, 28.3%; in the assay on BT-549 breast it was 50.9%; in the assay with MDA-MB-435 melanoma, 58.8%; in the assay with SW-620 colon it was 56.2%. For the same molecule, the growth in the assay on MCF7 breast is 7.84% (active); with HCT-116 colon, 0.251% (active); with KM12 colon, 46.9%.

Take `COC1(CC[C@@H](C)COC2OC(CO)C(O)C(O)C2O)O[C@H]2C[C@H]3[C@@H]4CC=C5C[C@@H](OC6OC(CO)C(OC7OC(C)C(O)C(O)C7O)C(O)C6OC6OC(C)C(O)C(O)C6O)CC[C@]5(C)[C@H]4CC[C@]3(C)[C@H]2[C@@H]1C` (stereo not given in full): the growth in the assay on RPMI-8226 leukemia is -56.3% (active); in the assay with OVCAR-8 ovarian it was -64.6% (active); in the assay with OVCAR-5 ovarian, -86.6% (active); with OVCAR-4 ovarian it was -64.7% (active); in the assay on SK-OV-3 ovarian it was -71.8% (active); in the assay on IGROV1 ovarian, -78.6% (active). The growth in the assay with OVCAR-3 ovarian is -73.6% (active); with NCI/ADR-RES ovarian, -75.6% (active); in the assay on T-47D breast, -4.7% (active); in the assay on BT-549 breast, -84.2% (active); in the assay on MDA-MB-435 melanoma it was -61.3% (active); with SW-620 colon, -96.4% (active). Moreover, the results for the growth with MCF7 breast, in the assay with HCT-116 colon and in the assay with KM12 colon were -85.5% (active), -86.1% (active) and -82.2% (active), respectively.

On to `C=C1C(=O)O[C@H]2[C@H]1CC/C(COC(=O)NCc1ccc(Cn3c(=O)sn(CCCCl)c3=O)cc1)=C\CC[C@@]1(C)O[C@@H]21`, for which the growth with RPMI-8226 leukemia is -30.1% (active); with OVCAR-8 ovarian it was 43.7%; in the assay on OVCAR-5 ovarian, 69.8%; in the assay with OVCAR-4 ovarian, 15.2%; with SK-OV-3 ovarian it was 91.9%; with IGROV1 ovarian it was -36.3% (active). Besides, the growth in the assay on OVCAR-3 ovarian was -87.9% (active); with HS 578T breast it was 88.2%; in the assay with NCI/ADR-RES ovarian, 104%; in the assay on BT-549 breast, 51.8%; in the assay on MDA-MB-435 melanoma, 26.8%; in the assay on SW-620 colon it was -51.9% (active). Moreover, the growth in the assay with MCF7 breast is 5.59% (active); with HCT-116 colon it was -63.6% (active); in the assay on HCC-2998 colon, 91.4%; in the assay with KM12 colon it was 77.7%.

With `CC(C)n1nc(C#Cc2cccc(NC(=O)c3cccc(C(F)(F)F)c3)c2)c2c(N)ncnc21`, the growth in the assay on RPMI-8226 leukemia is -11.8% (active); in the assay with OVCAR-8 ovarian, -12.7% (active); in the assay on OVCAR-5 ovarian it was -27.5% (active); in the assay with OVCAR-4 ovarian it was 11.4%; with SK-OV-3 ovarian, -51.6% (active); in the assay on IGROV1 ovarian, -61.6% (active). The growth in the assay with OVCAR-3 ovarian is 1.38% (active); in the assay with HS 578T breast, -31.2% (active); in the assay on NCI/ADR-RES ovarian it was -13% (active); with BT-549 breast, 9.72% (active); in the assay with MDA-MB-435 melanoma, 2.12% (active); in the assay on SW-620 colon, 1.28% (active). Moreover, the growth in the assay with MCF7 breast is 14.4%; with HCT-116 colon, -50.6% (active); with HCC-2998 colon it was 2.89% (active); in the assay with KM12 colon it was 3.28% (active).

For `CS(=O)(=O)c1ccc(-c2nc3cc(Cl)ccc3n2CC(=O)NO)cc1`, the growth in the assay with RPMI-8226 leukemia was 90.9%; in the assay with OVCAR-8 ovarian, 88.3%; with OVCAR-5 ovarian, 100%; with OVCAR-4 ovarian, 87.6%; with SK-OV-3 ovarian, 96.4%; in the assay with IGROV1 ovarian, 88.4%. In addition, the growth in the assay with OVCAR-3 ovarian was 96.1%; in the assay with HS 578T breast it was 93.2%; in the assay on NCI/ADR-RES ovarian, 108%; in the assay with BT-549 breast, 97.6%; in the assay with MDA-MB-435 melanoma, 106%; in the assay on SW-620 colon it was 96.2%. Moreover, the growth in the assay with MCF7 breast is 81.3%; in the assay on HCT-116 colon, 103%; with HCC-2998 colon, 115%; with KM12 colon, 93.9%.

For `CC1(C)C(=O)/C(=C\c2cccnc2)C[C@]2(C)[C@H]3CC=C4[C@@H]5C[C@@](C)(C(=O)O)CC[C@]5(C)CC[C@@]4(C)[C@]3(C)CC[C@@H]12`, the growth was 71.5% with RPMI-8226 leukemia; 89.7% in the assay on OVCAR-8 ovarian; 107% with OVCAR-5 ovarian; 90.6% with OVCAR-4 ovarian; 94.9% in the assay with SK-OV-3 ovarian; 103% with IGROV1 ovarian. For the same molecule, the growth in the assay with OVCAR-3 ovarian is 98.3%; with HS 578T breast it was 99.2%; with NCI/ADR-RES ovarian, 102%; in the assay on BT-549 breast it was 96.6%; with MDA-MB-435 melanoma, 103%; in the assay on SW-620 colon, 107%. The growth in the assay on MCF7 breast is 87.7%; in the assay on HCT-116 colon it was 91.9%; in the assay on HCC-2998 colon, 108%; in the assay on KM12 colon, 99.2%.

Consider `COc1ccc(C2=NC(=O)NC2c2ccc(OC)cc2)cc1` (stereo not given), for which the growth in the assay on RPMI-8226 leukemia is 57.4%; in the assay on OVCAR-8 ovarian, 97.6%; in the assay on OVCAR-5 ovarian, 77.8%; in the assay with OVCAR-4 ovarian it was 74.8%; in the assay with SK-OV-3 ovarian, 66.4%; in the assay on IGROV1 ovarian, 77.8%. Besides, the growth is 69% in the assay on OVCAR-3 ovarian; 1.85% (active) with NCI/ADR-RES ovarian; 62.5% in the assay on T-47D breast; 90.6% in the assay with BT-549 breast; 9.83% (active) in the assay on MDA-MB-435 melanoma; 38.7% in the assay with SW-620 colon. The growth with MCF7 breast was 29.3%; in the assay on HCT-116 colon it was 47%; with KM12 colon, 41.1%.

With `CCCn1nc(-c2ccccc2)c2c(-c3ccccc3)onc2c1=O`, the growth is 70.2% with RPMI-8226 leukemia; 102% in the assay on OVCAR-8 ovarian; 87.7% in the assay on OVCAR-5 ovarian; 79.7% in the assay on OVCAR-4 ovarian; 83.6% with SK-OV-3 ovarian; 72.5% with IGROV1 ovarian. For the same molecule, the growth in the assay on OVCAR-3 ovarian is 91.8%; in the assay with HS 578T breast, 67.7%; in the assay on NCI/ADR-RES ovarian it was 68.5%; in the assay on BT-549 breast it was 71.5%; in the assay with MDA-MB-435 melanoma, 8.42% (active); in the assay with MCF7 breast it was 40.9%. Also, the growth is 58.9% in the assay with HCT-116 colon, 85.3% in the assay with HCC-2998 colon and 60% in the assay with KM12 colon.
